Data reported in PubChem BioAssay (NCI).
“And” between values parts separate entries of the source, which are not always exact repeats. Equal values may be shown once. The panel holds about 83,000 compounds, 20% with a hit somewhere; the sample as a whole holds those more often.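 How to read the values: 0–100, growth inhibition (40 = 60% inhibited); 0, no net growth; -100 to 0, cell death (-40 = 40% of starting cells died; -100 = all dead).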 The source made the active and inactive calls. Rule for the calls: active = growth percent below 10; inactive = the rest.

What was measured:
Assay in all cases: NCI-60 one-dose screen, 48 h (100 = growth as untreated, 0 = no growth, -100 = all killed)
Details in all cases: 10 µM unless noted
SK-MEL-2 melanoma = system: SK-MEL-2 melanoma
EKVX NSCLC = system: EKVX NSCLC
SN12C renal = system: SN12C renal
UO-31 renal = system: UO-31 renal
TK-10 renal = system: TK-10 renal
ACHN renal = system: ACHN renal
CAKI-1 renal = system: CAKI-1 renal
A498 renal = system: A498 renal
CCRF-CEM leukemia = system: CCRF-CEM leukemia
MOLT-4 leukemia = system: MOLT-4 leukemia

Measured: growth

S=C(Nc1ccccc1)Nc1ccc(OCc2nc3ccc(Cl)cc3[nH]2)cc1
inactive: SK-MEL-2 melanoma 91.4% | EKVX NSCLC 67.2% | SN12C renal 78.8% | UO-31 renal 70.3% | TK-10 renal 114% | ACHN renal 81.8% | CAKI-1 renal 84.1% | A498 renal 110% | CCRF-CEM leukemia 54.2% | MOLT-4 leukemia 52.3%

CCN1C(=O)N(CC)C2NNC(Sc3c(C(=O)O)c4ccccc4n(CCC(C)C)c3=O)=NC21 (stereo not given)
inactive: SK-MEL-2 melanoma 22.3% | EKVX NSCLC 20.8% | SN12C renal 16.3% | UO-31 renal 28.1% | TK-10 renal 62.1% | ACHN renal 24% | CAKI-1 renal 38.9% | A498 renal 76.4%
active: CCRF-CEM leukemia 7.16% | MOLT-4 leukemia 3.81%

CNS(=O)(=O)N1CCc2c(Br)c3c(c(OC)c2C1CCc1ccccc1)OCO3 (stereo not given)
inactive: CCRF-CEM leukemia 12.4%
active: SK-MEL-2 melanoma -66.2% | EKVX NSCLC -6.87% | SN12C renal -88.8% | UO-31 renal -20.1% | TK-10 renal -0.435% | ACHN renal 0.33% | CAKI-1 renal 5.41% | A498 renal -69.5% | MOLT-4 leukemia 1.16%

COC(=O)c1ccc(-c2c(-c3ccccc3)c(F)c3oc(C(=O)OC)c(N)c3c2-c2ccccc2)cc1
inactive: SK-MEL-2 melanoma 99.6% | EKVX NSCLC 90.4% | SN12C renal 98.1% | UO-31 renal 88.6% | TK-10 renal 114% | ACHN renal 102% | CAKI-1 renal 81.1% | A498 renal 99% | CCRF-CEM leukemia 95% | MOLT-4 leukemia 66.5%

Cc1nn(-c2ccccc2)c2nc(C)n(C(=O)N/N=C/c3cccc([N+](=O)[O-])c3)c(=O)c12
inactive: SK-MEL-2 melanoma 92.9% | EKVX NSCLC 49.3% | SN12C renal 94.4% | UO-31 renal 81.4% | TK-10 renal 138% | ACHN renal 91% | CAKI-1 renal 90.8% | A498 renal 136% | CCRF-CEM leukemia 71.2% | MOLT-4 leukemia 79.2%

CCCCCCCCc1ccc(C(=O)Nc2ccc(C)cc2C(=O)O)cc1
inactive: SK-MEL-2 melanoma 94.8% | EKVX NSCLC 77.5% | SN12C renal 89.5% | UO-31 renal 76.3% | TK-10 renal 103% | ACHN renal 69.4% | CAKI-1 renal 85.4% | A498 renal 109% | CCRF-CEM leukemia 53.9% | MOLT-4 leukemia 75.3%

OC(c1ccccc1)(c1ccccc1)C1CCN(c2ccc3nnc(Cl)n3n2)CC1
active: UO-31 renal -74.1% | MOLT-4 leukemia -2.45%
inactive: SK-MEL-2 melanoma 31.3% | EKVX NSCLC 19.9% | SN12C renal 50.1% | TK-10 renal 49.7% | ACHN renal 29.7% | CAKI-1 renal 30.8% | A498 renal 77.8% | CCRF-CEM leukemia 18.2%

Nc1cc2ccccc2c(=O)n1NC(=O)c1ccc(Br)cc1
inactive: SK-MEL-2 melanoma 108% | EKVX NSCLC 83.2% | SN12C renal 95.5% | UO-31 renal 74.9% | TK-10 renal 116% | ACHN renal 104% | CAKI-1 renal 83.8% | A498 renal 189% | CCRF-CEM leukemia 86.4% | MOLT-4 leukemia 90.8%

O=C1NC(=NC23CC4CC(CC(C4)C2)C3)N/C1=C\c1ccc2ncccc2c1
active: SK-MEL-2 melanoma -5.99% | EKVX NSCLC 9.7% | SN12C renal -2.27% | TK-10 renal -22.9% | ACHN renal 4.48% | CAKI-1 renal -61.1% | A498 renal -31% | CCRF-CEM leukemia -15% | MOLT-4 leukemia -13%
inactive: UO-31 renal 14.7%

Cc1ccc(Cl)cc1NC(=O)N/C(N)=N/c1nc2ccccc2s1
active: SK-MEL-2 melanoma -20.6% | SN12C renal -40% | UO-31 renal -13% | ACHN renal -50.3% | CAKI-1 renal -2.72% | A498 renal 5.76% | CCRF-CEM leukemia -6.91% | MOLT-4 leukemia -8.52%
inactive: EKVX NSCLC 15.8% | TK-10 renal 14.7%

Cc1ccc(O)cc1Nc1nc(SCCN2CCOCC2)nc2c1cnn2CC(Cl)c1ccc(Br)cc1 (stereo not given)
active: SK-MEL-2 melanoma -35.9% | UO-31 renal 6.07% | ACHN renal 1.87% | CAKI-1 renal -31.5% | CCRF-CEM leukemia 5.71% | MOLT-4 leukemia -24.6%
inactive: EKVX NSCLC 21% | SN12C renal 20% | TK-10 renal 17.8% | A498 renal 29.3%

CCOc1ccccc1[C@H]1C(C(=O)c2ccc(Cl)cc2)C2(N[C@@H]1c1ccccc1)C(=O)Nc1ccccc12 (stereo not given in full)
inactive: TK-10 renal 36% | CCRF-CEM leukemia 12.1%
active: SK-MEL-2 melanoma -46.5% | EKVX NSCLC 9% | SN12C renal -77.8% | UO-31 renal 8.77% | ACHN renal 2.68% | CAKI-1 renal 8.88% | A498 renal -2.33% | MOLT-4 leukemia -26.4%

Cn1ncc2c(N)nc(Oc3ccccc3-c3ccccc3)nc21
inactive: EKVX NSCLC 41.6% | SN12C renal 43.3% | UO-31 renal 48.1% | TK-10 renal 65.1% | ACHN renal 51.6% | CAKI-1 renal 29% | A498 renal 105% | CCRF-CEM leukemia 25.5%
active: SK-MEL-2 melanoma -4.9% | MOLT-4 leukemia 8.1%

COC(=O)c1cc(C(=O)C(Br)Br)n2c1ccc1c3ccccc3ccc12
inactive: SK-MEL-2 melanoma 104% | EKVX NSCLC 43.3% | SN12C renal 53.3% | UO-31 renal 37.8% | TK-10 renal 65.3% | ACHN renal 36.2% | CAKI-1 renal 58.3% | A498 renal 121% | CCRF-CEM leukemia 35.6% | MOLT-4 leukemia 22.9%

O=C(Cc1c(-c2ccccc2[N+](=O)[O-])n(-c2ncnc3c2c(-c2ccccc2)c(-c2ccccc2)n3Cc2ccccc2)[nH]c1=O)c1ccc(Cl)c(Cl)c1
inactive: EKVX NSCLC 14.6% | SN12C renal 12.6% | UO-31 renal 41.7% | TK-10 renal 38.5% | ACHN renal 25.4% | A498 renal 56.1% | CCRF-CEM leukemia 13.2% | MOLT-4 leukemia 24.1%
active: SK-MEL-2 melanoma -22.4% | CAKI-1 renal 9.03%

O=C(CSc1nc2sc3c(c2c(=O)n1-c1ccc(Cl)cc1)CCCC3)N/N=C/C=C/c1ccccc1
active: SK-MEL-2 melanoma -29.3% | TK-10 renal -19% | A498 renal -40.8% | CCRF-CEM leukemia -33.7% | MOLT-4 leukemia -24.4%
inactive: EKVX NSCLC 39.7% | SN12C renal 15.4% | UO-31 renal 85.1% | ACHN renal 25.3% | CAKI-1 renal 38.5%

CCc1ccccc1-c1nc(CN[C@@H]2C[C@@H]3C[C@H]([C@H]2C)C3(C)C)c(C)o1
active: SK-MEL-2 melanoma -83.6% | EKVX NSCLC -81.8% | SN12C renal -79.3% | UO-31 renal -87.8% | TK-10 renal -88.9% | ACHN renal -97.9% | CAKI-1 renal -95% | A498 renal -90.9% | CCRF-CEM leukemia 3.82% | MOLT-4 leukemia -28.2%

COc1ccc2c(c1)C(Sc1ccc(Cl)cc1)c1c(nc(N)c(C#N)c1N)O2 (stereo not given)
active: CCRF-CEM leukemia -10.6% | MOLT-4 leukemia -1.37%
inactive: SK-MEL-2 melanoma 79.5% | EKVX NSCLC 43.8% | SN12C renal 55.7% | UO-31 renal 26.5% | TK-10 renal 99.1% | ACHN renal 60.1% | CAKI-1 renal 51.9% | A498 renal 84.4%

COc1ccccc1/C=C/c1cccc(NC(=S)NCCCCN(C)C)c1
active: SK-MEL-2 melanoma -81.4% | EKVX NSCLC -91.7% | SN12C renal -96.6% | UO-31 renal -84.9% | TK-10 renal -82.7% | ACHN renal -100% | CAKI-1 renal -87.8% | A498 renal -65.9% | CCRF-CEM leukemia -38.8% | MOLT-4 leukemia -32.9%

COC(=O)c1c(C(=O)OC)c2c3ccccc3c3ccccc3n2c1C(=O)C(C)(C)C
inactive: SK-MEL-2 melanoma 83.4% | EKVX NSCLC 96.2% | SN12C renal 87.3% | UO-31 renal 75.4% | TK-10 renal 105% | ACHN renal 82% | CAKI-1 renal 60.7% | A498 renal 132% | CCRF-CEM leukemia 65.6% | MOLT-4 leukemia 45.7%

COc1ccc(N=Nc2c(N)nn3c(N)c(C#N)c(-c4ccc(C)cc4)nc23)cc1
active: CCRF-CEM leukemia 8.68% | MOLT-4 leukemia 5.8%
inactive: SK-MEL-2 melanoma 91% | EKVX NSCLC 36.3% | SN12C renal 57.7% | UO-31 renal 61.1% | TK-10 renal 101% | ACHN renal 56.8% | CAKI-1 renal 17.4% | A498 renal 128%

CC1=C(C(=O)Nc2ccccc2)C(c2ccc3ccccc3c2)n2c(nc3ccccc32)N1 (stereo not given)
inactive: SK-MEL-2 melanoma 106% | EKVX NSCLC 85% | SN12C renal 14.4% | UO-31 renal 75% | TK-10 renal 116% | ACHN renal 52.7% | CAKI-1 renal 60.9% | A498 renal 134% | CCRF-CEM leukemia 11.1% | MOLT-4 leukemia 12.7%

Cc1cc(=O)oc2cc(OCC(O)CNN3C(=O)c4cccc5c(N6CCN(C)CC6)ccc(c45)C3=O)ccc12 (stereo not given)
inactive: SK-MEL-2 melanoma 92.2% | EKVX NSCLC 97.3% | SN12C renal 88.9% | UO-31 renal 83.8% | TK-10 renal 138% | ACHN renal 91.2% | CAKI-1 renal 96.2% | A498 renal 122% | CCRF-CEM leukemia 96.7% | MOLT-4 leukemia 90.4%

O=C(CCl)Nc1ccc(C(=O)/C=C/c2cc3ccccc3nc2Cl)cc1
active: UO-31 renal -98.1% and 1.88% | ACHN renal -99.2% and 9.77% | CCRF-CEM leukemia -23.1% and 5.66%
-5.66% (active) and 36.7% (inactive): EKVX NSCLC
-43.5% (active) and 11.1% (inactive): CAKI-1 renal
-46% (active) and 18.3% (inactive): MOLT-4 leukemia
inactive: TK-10 renal 49.1% and 74.8% | A498 renal 116% and 193%
-3.09% (active) and 60% (inactive): SK-MEL-2 melanoma
-74.1% (active) and 39.4% (inactive): SN12C renal
